Rows were chosen to be rich in hits. Some 2.4% of all compounds tested hit in one or more screens of this group.
CHRM1 PAM: human M1 muscarinic receptor positive allosteric modulators, primary screen, CHO-K1 cells, Fluo-8 calcium fluorescence, 1536-well. CHO-K1 hM1, ACh EC20; 0% = ACh EC20, 100% = maximal ACh. activation, % at 3 µM. 360,000 compounds, 0.088% hits. AID 588819, 2011; in the data active means activation above about 19%, passing the limit was not always enough
Target sequence (P11229 whole entry, looked up): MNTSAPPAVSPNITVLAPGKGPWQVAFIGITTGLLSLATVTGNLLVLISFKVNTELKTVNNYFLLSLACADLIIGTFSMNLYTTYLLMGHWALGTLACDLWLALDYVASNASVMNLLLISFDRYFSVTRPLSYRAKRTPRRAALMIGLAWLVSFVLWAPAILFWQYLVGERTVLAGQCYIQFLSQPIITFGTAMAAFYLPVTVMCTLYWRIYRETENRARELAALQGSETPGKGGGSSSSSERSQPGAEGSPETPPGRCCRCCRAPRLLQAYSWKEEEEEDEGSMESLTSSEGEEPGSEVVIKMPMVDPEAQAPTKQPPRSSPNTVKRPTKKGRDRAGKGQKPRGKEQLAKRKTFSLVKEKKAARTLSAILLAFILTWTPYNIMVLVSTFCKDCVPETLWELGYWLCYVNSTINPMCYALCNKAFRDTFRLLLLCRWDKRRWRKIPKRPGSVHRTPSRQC
CHO-K1 Ca antag: nonselective inhibitor or artifact in parental CHO-K1 cells; ATP-induced calcium, Fluo-8 fluorescence; 360,000 compounds, 0.6% hits; inhibition, % at 3 µM;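 active means inhibition above a per-plate cutoff, the plate's mean sample inhibition plus 3 SD, cut at about 24% in these data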;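 further: 0% = DMSO plus EC80 ATP and 100% = DMSO alone without ATP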
CHRM1 antagonist: human M1 muscarinic receptor antagonists, primary screen, CHO-K1 cells, Fluo-8 calcium fluorescence, 1536-well; Muscarinic acetylcholine receptor M1 (Homo sapiens), P11229; CHO-K1 hM1, ACh EC80 antagonist; 360,000 compounds, 1.3% hits; inhibition, % at 3 µM; AID 588852, 2011;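 active means percent inhibition above its own plate's cutoff, namely the mean of that plate's compound wells plus 3 SD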;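 further: peak over basal fluorescence ratio during 140 s after agonist addition; 0% = ACh EC80 plus DMSO and 100% = DMSO alone without agonist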
M1 PAM parental: nonselective calcium activators in parental CHO-K1 cells, primary screen, counter-screen for M1 PAM project, cell-based, Fluo-8 calcium fluorescence, full deck, 1536-well; ATP EC20; 0% at ATP EC20, 100% at ATP max; activation, % at 3 µM; 360,000 compounds, 0.02% hits; AID 602247, 2012;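 active means activation above the run cutoff, the mean activation of all test compounds plus 3 SD, cut at about 40% in these data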;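 further: peak over basal fluorescence ratio in a 140 s read after ATP addition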
M1 ag: human M1 muscarinic receptor agonists, primary screen, Fluo-8 calcium fluorescence, CHO-K1 cells, HTS; Muscarinic acetylcholine receptor M1 (Homo sapiens), P11229; CHO-K1 hM1, agonist mode; 0% DMSO, 100% acetylcholine EC100; activation, % at 3 µM; 360,000 compounds, 0.33% hits; AID 588814, 2011;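 active means activation above the run's mean compound activation plus 3 SD, cut at about 16% in these data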;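 further: peak over basal fluorescence ratio within a 140 s kinetic read after compound addition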
M1 ag parental: counter-screen for M1 agonists: effect in parental CHO-K1 cells | Fluo-8 calcium fluorescence; scaled to maximal ATP response, vehicle zero | 360,000 compounds, 0.48% hits | activation, % at 3 µM; in the data active means activation above about 15%;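 further: untransfected CHO-K1 host cells lacking M1 receptor as counterscreen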
* hit, by the source's call.

Results for COc1ccc2cc1Oc1ccc(cc1)C[C@H]1c3cc(c(OC)cc3CCN1C)Oc1c(OC)c(OC)cc3c1[C@H](C2)N(C)CC3 ?
CHRM1 PAM: -25; CHO-K1 Ca antag: 0; CHRM1 antagonist: 91*; M1 PAM parental: 13; M1 ag: -7; M1 ag parental: 2

Results for CCOC(=O)C1=CCN(S(=O)(=O)c2ccc(F)cc2)C1c1cccc(C)c1 (stereo not given) ?
CHRM1 PAM: -4; CHO-K1 Ca antag: -2; CHRM1 antagonist: 1; M1 PAM parental: 11; M1 ag: -11; M1 ag parental: 0

Results for CC1=C/C(=N\OS(=O)(=O)c2ccccc2)C(C)=CC1=O ?
CHRM1 PAM: -11; CHO-K1 Ca antag: 37*; CHRM1 antagonist: 32*; M1 PAM parental: 2; M1 ag: 10; M1 ag parental: 12

What do the screens show for `Cc1nn(-c2ccccc2)c(Cl)c1/C=C/C(=O)c1ccccc1`?
CHRM1 PAM: 2; CHO-K1 Ca antag: 28*; CHRM1 antagonist: -26; M1 PAM parental: -6; M1 ag: -1; M1 ag parental: 0

How did c1ccc(Oc2cc(-n3cncn3)ncn2)cc1 do in these assays?
CHRM1 PAM: 12; CHO-K1 Ca antag: -11; CHRM1 antagonist: -13; M1 PAM parental: 28; M1 ag: -8; M1 ag parental: 2

How did CC(=O)N1c2ccc(S(=O)(=O)N3CCC(C(=O)N4CCC(C)CC4)CC3)cc2CC1C (stereo not given) do in these assays?
CHRM1 PAM: 4; CHO-K1 Ca antag: -17; CHRM1 antagonist: -9; M1 PAM parental: 8; M1 ag: -4; M1 ag parental: 2

Results for Cc1ccc(S(=O)(=O)NCCC(=O)N2CCN(c3cccc(Cl)c3)CC2)cc1C ?
CHRM1 PAM: 6; CHO-K1 Ca antag: -7; CHRM1 antagonist: -11; M1 PAM parental: 4; M1 ag: -1; M1 ag parental: 6

What do the screens show for `O=S(=O)(Nc1ccccc1-c1ccccc1)c1ccccc1`?
CHRM1 PAM: 8; CHO-K1 Ca antag: -23; CHRM1 antagonist: -22; M1 PAM parental: 21; M1 ag: -7; M1 ag parental: 0

Results for Cc1onc(-c2ccccc2)c1C(=O)NC(=S)NNC(=O)c1ccco1 ?
CHRM1 PAM: 3; CHO-K1 Ca antag: -4; CHRM1 antagonist: -7; M1 PAM parental: 8; M1 ag: 17*; M1 ag parental: 18*

Results for CC(=O)N1CCN(C(=O)c2ccc(OC3CCN(CCc4ccccc4)CC3)cc2)CC1 ?
CHRM1 PAM: -14; CHO-K1 Ca antag: 7; CHRM1 antagonist: 37*; M1 PAM parental: -14; M1 ag: -6; M1 ag parental: 0

What do the screens show for `O=C(Nc1ccccc1Cl)c1cc(C2CCCN(C(=O)c3cccs3)C2)on1` (stereo not given)?
CHRM1 PAM: 8; CHO-K1 Ca antag: -12; CHRM1 antagonist: -23; M1 PAM parental: 22; M1 ag: -7; M1 ag parental: 1

How did CCOC(=O)c1sc(NC(=O)c2cccs2)cc1C do in these assays?
CHRM1 PAM: 8; CHO-K1 Ca antag: 12; CHRM1 antagonist: -16; M1 PAM parental: 7; M1 ag: -4; M1 ag parental: 4

Results for COc1ccc(CN(Cc2ccccn2)S(=O)(=O)c2ccc(-n3cnnn3)c(OC)c2)cc1 ?
CHRM1 PAM: -8; CHO-K1 Ca antag: -21; CHRM1 antagonist: -21; M1 PAM parental: 1; M1 ag: -7; M1 ag parental: 4

Results for O=C1Nc2ccc(Br)cc2/C1=C/C(=O)c1ccc2c(c1)OCO2 ?
CHRM1 PAM: 8; CHO-K1 Ca antag: 12; CHRM1 antagonist: 15; M1 PAM parental: -1; M1 ag: 10; M1 ag parental: 2

How did O=C(O)c1cc(S(=O)(=O)N2CCCCC2)ccc1N1CCCCC1 do in these assays?
CHRM1 PAM: -5; CHO-K1 Ca antag: 1; CHRM1 antagonist: 4; M1 PAM parental: -18; M1 ag: -3; M1 ag parental: 0

What do the screens show for `CCc1ccc(NC(=O)CN2CCc3ccccc3C2)cc1`?
CHRM1 PAM: 4; CHO-K1 Ca antag: 24*; CHRM1 antagonist: 1; M1 PAM parental: -7; M1 ag: -6; M1 ag parental: 0

What do the screens show for `CC1CCCC(C)N1CCCNC(=O)c1ccc2c(c1)NC(=O)c1ccccc1S2` (stereo not given)?
CHRM1 PAM: -24; CHO-K1 Ca antag: -11; CHRM1 antagonist: 84*; M1 PAM parental: 0; M1 ag: -6; M1 ag parental: 0

Results for Cc1noc(C)c1S(=O)(=O)Nc1c(C)n(C)n(-c2ccccc2)c1=O ?
CHRM1 PAM: 5; CHO-K1 Ca antag: 31*; CHRM1 antagonist: 3; M1 PAM parental: -6; M1 ag: -1; M1 ag parental: 0

Results for Cc1cc(C)c(C)c(S(=O)(=O)N2CCCCC2C(=O)O)c1C (stereo not given) ?
CHRM1 PAM: 16; CHO-K1 Ca antag: 0; CHRM1 antagonist: -6; M1 PAM parental: 18; M1 ag: -9; M1 ag parental: 2

Results for CC(C)=CCc1c(O)cc2oc3c(CC=C(C)C)c(O)c(O)c(CC=C(C)C)c3c(=O)c2c1O ?
CHRM1 PAM: -13; CHO-K1 Ca antag: 25*; CHRM1 antagonist: 17; M1 PAM parental: -7; M1 ag: -1; M1 ag parental: 5

Results for COc1ccc(C(C)=O)cc1CN(c1ccccc1OC)S(=O)(=O)c1cccs1 ?
CHRM1 PAM: 2; CHO-K1 Ca antag: -13; CHRM1 antagonist: -2; M1 PAM parental: 18; M1 ag: -5; M1 ag parental: 2

What do the screens show for `CC(C)N(Cc1nc(-c2ccc3c(c2)OCO3)no1)Cc1nccn1C`?
CHRM1 PAM: -4; CHO-K1 Ca antag: 4; CHRM1 antagonist: -3; M1 PAM parental: 15; M1 ag: -11; M1 ag parental: 1

What do the screens show for `O=C(Nc1ccc(S(=O)(=O)N2CCCC2)cc1)c1ccc(CN2CCc3ccccc3C2)cc1`?
CHRM1 PAM: -25; CHO-K1 Ca antag: 18; CHRM1 antagonist: 39*; M1 PAM parental: 4; M1 ag: -8; M1 ag parental: 14

What do the screens show for `CCCCCCn1cc(C(=O)O)c(=O)c2ccccc21`?
CHRM1 PAM: -2; CHO-K1 Ca antag: -3; CHRM1 antagonist: -4; M1 PAM parental: 0; M1 ag: 32*; M1 ag parental: 0

How did Cc1ccc(SCCN2CCN(CCc3ccccc3)CCC2=O)cc1 do in these assays?
CHRM1 PAM: -5; CHO-K1 Ca antag: -2; CHRM1 antagonist: 11; M1 PAM parental: 2; M1 ag: -13; M1 ag parental: 0

Results for CC(OC(=O)Cc1c(F)cccc1Cl)C(=O)NC1CCCCC1C (stereo not given) ?
CHRM1 PAM: 6; CHO-K1 Ca antag: -15; CHRM1 antagonist: -7; M1 PAM parental: 1; M1 ag: -1; M1 ag parental: 0

Screening results deposited in PubChem BioAssay by The Scripps Research Institute Molecular Screening Center.
